# PubChem BioAssay AID1159580 (chemical genetic matrix, 2015)
# Several values for one entry are separate records, joined by “and”; a condition that tells them apart may be missing. Equal entries are not always repeated. About 2,000 (36%) of roughly 5,500 compounds were called active. Another 18% or so got no clear call; they are omitted. The list shows a part of the results. Unmarked numbers belong to inactive results. Rule as the data show it: active = normalized growth mostly below about 0.91 (no sharp cut-off); inconclusive = no clear call, values can overlap the other calls; inactive = mostly above about 0.92.
# Assay: chemical genetic growth profiling, strain panel (AID 1159580);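 also: tested at 20 µM; growth read once vehicle control cultures reached saturation at 30 °C; 1 = growth at the plate median or of vehicle wells; lower values mean less growth of the strain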
# Details: S. cerevisiae deletion strains, growth OD
# [1] = locus YAL013W, strain DEP1, hits give low values
# [2] = locus YAL040C, strain CLN3, hits give low values
# [3] = locus YCL061C, strain MRC1 (second series), hits give low values
# [4] = locus YDR363W, strain ESC2, hits give low values
# [5] = locus YER002W, strain NOP16, hits give low values
# [6] = locus YGR078C, strain PAC10, hits give low values
# [7] = locus YJR075W, strain HOC1, hits give low values
# [8] = locus YMR263W, strain SAP30, hits give low values
# [9] = locus YMR307W, strain GAS1, hits give low values
# [10] = locus YNL128W, strain TEP1, hits give low values
# [11] = locus YNL175C, strain NOP13, hits give low values
# [12] = locus YNL197C, strain WHI3, hits give low values
# [13] = locus YNL224C, strain SQS1, hits give low values
# [14] = locus YNL322C, strain KRE1, hits give low values
# [15] = locus YOR083W, strain WHI5 (second series), hits give low values
# [16] = locus YPL241C, strain CIN2, hits give low values
# [17] = locus YDR150W, strain NUM1, hits give low values
# [18] = locus YNL153C, strain GIM3, hits give low values
# [19] = locus YPL055C, strain LGE1, hits give low values
compound,measurement,setting,value
C[C@@H](Oc1ccc(Oc2cnc3ccc(Cl)cc3n2)cc1)C(=O)O,normalized growth,[1],1.04
same,normalized growth,[2],1.04
same,normalized growth,[3],1
same,normalized growth,[4],1.01
same,normalized growth,[5],0.995
same,normalized growth,[6],1.01
same,normalized growth,"locus YGR229C, strain SMI1, hits give low values",1.02
same,normalized growth,[7],1
same,normalized growth,[8],1.01
same,normalized growth,[9],0.983
same,normalized growth,[10],0.996
same,normalized growth,[11],0.984
same,normalized growth,[12],0.996
same,normalized growth,[13],0.997
same,normalized growth,[14],1
same,normalized growth,[15],1
same,normalized growth,[16],1
Clc1ccc(Oc2ccnc3cc(Cl)ccc23)cc1,normalized growth,[1],0.909 (active)
same,normalized growth,"locus YAR019C, strain CDC15, hits give low values",0.898
same,normalized growth,"locus YBL105C, strain PKC1, hits give low values",0.923
same,normalized growth,"locus YBR135W, strain CKS1, hits give low values",0.913
same,normalized growth,"locus YBR136W, strain MEC1, hits give low values",0.922
same,normalized growth,"locus YBR160W, strain CDC28, hits give low values",0.918
same,normalized growth,"locus YBR229C, strain ROT2, hits give low values",0.956
same,normalized growth,"locus YDL017W, strain CDC7, hits give low values",0.919
same,normalized growth,"locus YDL028C, strain MPS1, hits give low values",0.926
same,normalized growth,"locus YDL101C, strain DUN1, hits give low values",0.915 and 0.93
same,normalized growth,"locus YDL108W, strain KIN28, hits give low values",0.921
same,normalized growth,"locus YDL132W, strain cdc53, hits give low values",0.91
same,normalized growth,"locus YDL214C, strain PRR2, hits give low values",0.745
same,normalized growth,"locus YDR052C, strain DBF4, hits give low values",0.918
same,normalized growth,"locus YDR054C, strain cdc34, hits give low values",0.894
same,normalized growth,[17],0.943
same,normalized growth,"locus YDR226W, strain ADK1, hits give low values",0.903
same,normalized growth,"locus YDR477W, strain SNF1, hits give low values",0.678 (active)
same,normalized growth,"locus YEL061C, strain CIN8, hits give low values",0.944
same,normalized growth,"locus YER123W, strain YCK3, hits give low values",0.517 (active)
same,normalized growth,"locus YER133W, strain GLC7, hits give low values",0.613 (active)
same,normalized growth,"locus YFL009W, strain cdc4, hits give low values",0.903
same,normalized growth,"locus YFL029C, strain CAK1, hits give low values",0.898
same,normalized growth,"locus YFR003C, strain YPI1, hits give low values",0.916
same,normalized growth,"locus YFR019W, strain FAB1, hits give low values",0.893
same,normalized growth,"locus YFR028C, strain CDC14, hits give low values",0.908
same,normalized growth,"locus YGR040W, strain KSS1, hits give low values",0.67 (active)
same,normalized growth,"locus YGR052W, strain FMP48, hits give low values",0.659
same,normalized growth,[6],0.92 (active)
same,normalized growth,"locus YGR092W, strain DBF2, hits give low values",0.627
same,normalized growth,"locus YHR030C, strain SLT2, hits give low values",0.235 (active) and 0.376 (active)
same,normalized growth,"locus YHR079C, strain IRE1, hits give low values",0.546
same,normalized growth,"locus YHR082C, strain KSP1, hits give low values",0.626
same,normalized growth,"locus YHR087W, strain rtc3, hits give low values",0.923
same,normalized growth,"locus YHR205W, strain SCH9, hits give low values",0.704
same,normalized growth,"locus YIL147C, strain SLN1, hits give low values",0.924
same,normalized growth,"locus YJL095W, strain BCK1, hits give low values",0.49 (active)
same,normalized growth,"locus YJL128C, strain PBS2, hits give low values",0.865
same,normalized growth,"locus YJL157C, strain FAR1, hits give low values",0.683 (active)
same,normalized growth,"locus YJR016C, strain ILV3, hits give low values",0.914
same,normalized growth,"locus YJR043C, strain POL32, hits give low values",0.964
same,normalized growth,"locus YJR066W, strain TOR1 (second series), hits give low values",0.684
same,normalized growth,"locus YJR066W, strain TOR1, hits give low values",0.544
same,normalized growth,[7],0.804 (active)
same,normalized growth,"locus YKL048C, strain ELM1, hits give low values",0.888
same,normalized growth,"locus YKL067W, strain YNK1, hits give low values",0.735
same,normalized growth,"locus YKL101W, strain HSL1, hits give low values",0.772
same,normalized growth,"locus YKL193C, strain SDS22, hits give low values",0.911
same,normalized growth,"locus YKL203C, strain TOR2, hits give low values",0.68 (active)
same,normalized growth,"locus YLR039C, strain RIC1, hits give low values",0.779 (active)
same,normalized growth,"locus YLR058C, strain SHM2 (second series), hits give low values",0.951
same,normalized growth,"locus YLR085C, strain ARP6, hits give low values",0.499 (active)
same,normalized growth,"locus YLR113W, strain HOG1, hits give low values",0.379 (active)
same,normalized growth,"locus YLR133W, strain CKI1, hits give low values",0.772
same,normalized growth,"locus YLR262C, strain YPT6, hits give low values",0.817
same,normalized growth,"locus YLR403W, strain SFP1, hits give low values",0.675
same,normalized growth,"locus YML070W, strain DAK1, hits give low values",0.681
same,normalized growth,"locus YML094W, strain GIM5, hits give low values",0.994
same,normalized growth,"locus YMR001C, strain CDC5, hits give low values",0.908
same,normalized growth,"locus YMR205C, strain PFK2 (second series), hits give low values",0.742 (active)
same,normalized growth,"locus YMR219W, strain ESC1, hits give low values",0.948
same,normalized growth,[8],0.945
same,normalized growth,"locus YMR277W, strain FCP1, hits give low values",0.915
same,normalized growth,"locus YNL006W, strain LST8, hits give low values",0.92
same,normalized growth,"locus YNL020C, strain ARK1, hits give low values",0.762
same,normalized growth,[18],0.98
same,normalized growth,"locus YNL161W, strain CBK1, hits give low values",0.897 (active)
same,normalized growth,"locus YNL183C, strain NPR1, hits give low values",0.456 (active)
same,normalized growth,"locus YNL207W, strain RIO2, hits give low values",0.906
same,normalized growth,"locus YNL222W, strain SSU72, hits give low values",0.916
same,normalized growth,"locus YNL298W, strain CLA4 (second series), hits give low values",0.924
same,normalized growth,"locus YNL307C, strain MCK1 (second series), hits give low values",0.701
same,normalized growth,[14],0.947
same,normalized growth,"locus YNR030W, strain Alg12, hits give low values",0.802 (active)
same,normalized growth,"locus YOL078W, strain AVO1, hits give low values",0.904
same,normalized growth,"locus YOL136C, strain PFK27, hits give low values",0.668 (active)
same,normalized growth,"locus YOR061W, strain CKA2, hits give low values",0.792
same,normalized growth,"locus YOR119C, strain RIO1, hits give low values",0.684 (active)
same,normalized growth,"locus YOR231W, strain MKK1, hits give low values",0.489 (active)
same,normalized growth,"locus YOR329C, strain SCD5, hits give low values",0.912
same,normalized growth,"locus YPL031C, strain PHO85, hits give low values",0.599 (active)
same,normalized growth,[19],0.887
same,normalized growth,"locus YPL153C, strain RAD53, hits give low values",0.659 (active)
same,normalized growth,"locus YPL204W, strain HRR25, hits give low values",0.598 (active)
same,normalized growth,"locus YPL209C, strain IPL1, hits give low values",0.918
same,normalized growth,[16],0.638 (active)
same,normalized growth,"locus YPL256C, strain CLN2, hits give low values",0.447 (active)
same,normalized growth,"locus YPR025C, strain CCL1, hits give low values",0.914
same,normalized growth,"locus YPR106W, strain ISR1, hits give low values",0.896
same,normalized growth,"locus YPR111W, strain DBF20, hits give low values",0.89
same,normalized growth,"locus YPR135W, strain CTF4, hits give low values",0.325 (active)
same,normalized growth,"strain NNK1, hits give low values",0.88 (active)
same,normalized growth,"strain TSCII, hits give low values",0.9
Clc1cnc(Oc2ccc(Oc3ncc(Cl)cc3Cl)cc2)c(Cl)c1,normalized growth,[1],1.03
same,normalized growth,[2],1.01
same,normalized growth,[3],1.01
same,normalized growth,[17],1.01
same,normalized growth,[4],1.03
same,normalized growth,[5],0.995
same,normalized growth,[9],1.02
same,normalized growth,[10],1.01
same,normalized growth,[18],1
same,normalized growth,[11],1
same,normalized growth,[12],1.02
same,normalized growth,[13],1.02
same,normalized growth,[15],1.06
same,normalized growth,[19],1.04
same,normalized growth,[16],1.01
NC(=NCc1ccc(Cl)c(Cl)c1)NC(=O)c1nc(Cl)c(N)nc1N,normalized growth,[2],1.01
same,normalized growth,[3],0.999
same,normalized growth,[4],0.992
same,normalized growth,[5],1.01
same,normalized growth,[8],1.01
same,normalized growth,[9],0.993
same,normalized growth,[18],0.995
same,normalized growth,[11],1.02
same,normalized growth,[12],1.03
same,normalized growth,[13],1.03
same,normalized growth,[14],0.966
same,normalized growth,[15],1.01
CC(=O)OCC1=C(C(=O)O)N2C(=O)[C@@H](NC(=O)CCC[C@@H](N)C(=O)O)[C@H]2SC1,normalized growth,[2],0.993
same,normalized growth,[3],1
same,normalized growth,[17],1.01
same,normalized growth,[4],1.03
same,normalized growth,[5],1.02
same,normalized growth,[6],0.993
same,normalized growth,[9],0.997
same,normalized growth,[10],0.98
same,normalized growth,[11],1.01
same,normalized growth,[12],1.02
same,normalized growth,[13],1.03
same,normalized growth,[15],1.04
same,normalized growth,[19],1.01
same,normalized growth,[16],1
c1ccc2c(c1)[I+]c1ccccc1-2,normalized growth,[1],0.513 (active)
same,normalized growth,[2],1.05
same,normalized growth,[3],0.63 (active)
same,normalized growth,[4],0.302 (active)
same,normalized growth,[5],1.02
same,normalized growth,[7],0.429 (active)
same,normalized growth,[11],1.03
same,normalized growth,[12],0.958
same,normalized growth,[13],0.892 (active)
same,normalized growth,[15],0.569 (active)
same,normalized growth,[16],0.517 (active)
